The AC50 is the midpoint of the concentration-response curve, whichever way the signal moves.

Here are results for seven compounds from PubChem BioAssay (EPA / NIEHS).

A short description of assay [1]: CEETOX_H295R_ESTRONE: CeeTox H295R High-throughput Steroidogenesis Assay for Estrone (AID 2283441).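 On AC50: human adrenal H295R cells prestimulated with forskolin for two days.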 The settings on record: actives raise or lower the signal. The essentials: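 Estrone secreted into medium quantified by LC-MS/MS after dansyl chloride derivatization, following 48 h chemical exposure (0.1% DMSO final) of forskolin-prestimulated (10 uM, 48 h) H295R cells; gain or loss fitted against DMSO; MTT viability in same wells.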

Assay [2] is described as follows: CEETOX_H295R_PROG: CeeTox H295R High-throughput Steroidogenesis Assay for Progesterone (PROG) (AID 2283442).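 On AC50: human H295R adrenal cells primed with 10 µM forskolin before dosing.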 As to conditions: actives raise or lower the signal. In outline: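 H295R adrenal cells prestimulated 48 h with 10 uM forskolin, then exposed 48 h to test chemical in 0.1% DMSO. Progesterone in medium quantified by HPLC-MS/MS after MTBE extraction; viability checked by MTT in same wells.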

Read-out in assay [3]: Fatty acid synthase (Homo sapiens) (UniProt P49327)
In words: LTEA_HepaRG_FASN: Life Technologies and Expression Analysis (LTEA) Assay for Fatty Acid Synthase (FASN) using HepaRG (AID 2283448). As to conditions: mRNA level, 48 h; actives raise or lower the signal. In outline: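 Cells were plated, cultured 48 h, switched to serum-free induction medium, then dosed in duplicate (max 100 uM, half-log dilutions, 0.5% DMSO) for 48 h. RNA was then isolated and FASN quantified by qRT-PCR.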

Read-out in assay [4]: Cyclin Dependent Kinase Inhibitor 1A (CDKN1A), CDKN1A (gene 1026)
The experiment in a line: LTEA_HepaRG_CDKN1A: Life Technologies and Expression Analysis (LTEA) Assay for Cyclin Dependent Kinase Inhibitor 1A (CDKN1A) using HepaRG (AID 2283450). As to conditions: mRNA level, 48 h; actives raise or lower the signal. The essentials:
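Differentiated HepaRG cells in serum-free induction medium, exposed 48 h in duplicate to eight half-log concentrations up to 100 uM in 0.5% DMSO. mRNA measured by TaqMan qRT-PCR, normalized to ACTB, GAPDH, POLR2A; bidirectional fit versus DMSO.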

Read-out in assay [5]: Cyclin D1 (CCND1), CCND1 (gene 595)
In words: LTEA_HepaRG_CCND1: Life Technologies and Expression Analysis (LTEA) Assay for Cyclin D1 (CCND1) using HepaRG (AID 2283451). The settings on record: mRNA level, 48 h; actives raise or lower the signal. In outline: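 Differentiated HepaRG cells exposed 48 h in serum-free induction medium to eight half-log concentrations from 100 uM top, 0.5% DMSO, duplicates. CCND1 mRNA measured by Fluidigm TaqMan qRT-PCR, normalised to ACTB, GAPDH, POLR2A; bidirectional fit.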

Read-out in assay [6]: catalase (CAT), CAT (gene 847)
The experiment in a line: LTEA_HepaRG_CAT: Life Technologies and Expression Analysis (LTEA) Assay for catalase (CAT) using HepaRG (AID 2283452). As to conditions: mRNA level, 48 h; actives raise or lower the signal. In outline: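 Expression of CAT was quantified by TaqMan qRT-PCR with ACTB/GAPDH/POLR2A normalization after 48 h chemical exposure of HepaRG. Eight-point half-log series, top 100 uM, in 0.5% DMSO; gain or loss fitted against vehicle.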

Read-out in assay [7]: flavin-containing dimethylaniline monooxygenases 3 (FMO3), FMO3 (gene 2328)
In words: LTEA_HepaRG_FMO3: Life Technologies and Expression Analysis (LTEA) Assay for flavin-containing dimethylaniline monooxygenases 3 (FMO3) using HepaRG (AID 2283453). As to conditions: mRNA level, 48 h; actives raise or lower the signal. The essentials: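 FMO3 transcript quantified by TaqMan qRT-PCR against three housekeeping genes after 48 h chemical exposure of HepaRG cells. Eight-point half-log series, top 100 uM, 0.5% DMSO vehicle; phenobarbital 1mM induction control; up- or down-regulation fitted.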

Read-out in assay [8]: CFLAR gene, CFLAR (gene 8837)
In words: LTEA_HepaRG_CFLAR: Life Technologies and Expression Analysis (LTEA) Assay for CFLAR gene using HepaRG (AID 2283455). The settings on record: mRNA level, 48 h; actives raise or lower the signal. In outline:
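Transcript level by qRT-PCR (normalized to ACTB, GAPDH and POLR2A) after 48 h chemical exposure of HepaRG cells, top concentration 100 uM with half-log steps, 0.5% DMSO vehicle, duplicates; fitted bidirectionally against DMSO baseline.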

Read-out in assay [9]: Forkhead box O1 (FOXO1), FOXO1 (gene 2308)
In words: LTEA_HepaRG_FOXO1: Life Technologies and Expression Analysis (LTEA) Assay for Forkhead box O1 (FOXO1) using HepaRG (AID 2283456). As to conditions: mRNA level, 48 h; actives raise or lower the signal. In outline: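 FOXO1 transcript quantified by qRT-PCR after 48 h chemical exposure (top 100 uM, half-log steps, 0.5% DMSO) of HepaRG cells, housekeeping-normalized (ACTB/GAPDH/POLR2A). Changes fitted in both directions relative to vehicle.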

Assay [10] is described as follows: CEETOX_H295R_TESTO: CeeTox H295R High-throughput Steroidogenesis Assay for Testosterone (TESTO) (AID 2283457).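 On AC50: cells exposed to chemicals for 48 h before medium collection.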 The settings on record: actives raise or lower the signal. The essentials:
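H295R adrenal cells, passage ≤10, exposed to chemicals for 48 h. Testosterone in medium measured by MTBE extraction and HPLC-MS/MS against a 7-point standard curve. Bidirectional fit versus DMSO; MTT viability checked in the same wells.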

Read-out in assay [11]: growth arrest and DNA damage 45 (GADD45A), GADD45A (gene 1647)
In words: LTEA_HepaRG_GADD45A: Life Technologies and Expression Analysis (LTEA) Assay for growth arrest and DNA damage 45 (GADD45A) using HepaRG (AID 2283458). As to conditions: mRNA level, 48 h; actives raise or lower the signal. The essentials: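 Transcript induction or loss, quantified by TaqMan qRT-PCR against three housekeeping genes, is the read-out. HepaRG cells received chemicals for 48 h across eight half-log concentrations from 100 uM in 0.5% DMSO; gain and loss fitted relative to DMSO.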

Read-out in assay [12]: Forkhead box O3 (FOXO3), FOXO3 (gene 2309)
The experiment in a line: LTEA_HepaRG_FOXO3: Life Technologies and Expression Analysis (LTEA) Assay for Forkhead box O3 (FOXO3) using HepaRG (AID 2283459). As to conditions: mRNA level, 48 h; actives raise or lower the signal. In outline:
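FOXO3 transcript measured by qRT-PCR (normalized to ACTB, GAPDH, POLR2A) after 48 h exposure of HepaRG cells in serum-free induction medium. Duplicates, eight half-log concentrations up to 100 uM, 0.5% DMSO; gain or loss fitted against DMSO.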

Read-out in assay [13]: ABC Transporter (ABCB1), ABCB1 (gene 5243)
In words: LTEA_HepaRG_ABCB1: Life Technologies and Expression Analysis (LTEA) Assay for ABC Transporter (ABCB1) using HepaRG (AID 2283460). The settings on record: mRNA level, 48 h; actives raise or lower the signal. The essentials:
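ABCB1 transcript level measured by TaqMan qRT-PCR against three housekeeping genes after 48 h chemical exposure of differentiated HepaRG cells. Top concentration 100 uM, half-log steps, eight points, 0.5% DMSO vehicle; bidirectional fit relative to DMSO.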

Read-out in assay [14]: growth arrest and DNA damage 45 (GADD45B), GADD45B (gene 4616)
In words: LTEA_HepaRG_GADD45B: Life Technologies and Expression Analysis (LTEA) Assay for growth arrest and DNA damage 45 (GADD45B) using HepaRG (AID 2283461). The settings on record: mRNA level, 48 h; actives raise or lower the signal. In outline: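 Differentiated human HepaRG cells in serum-free induction medium exposed 48 h in duplicate to eight concentrations, top 100 uM, half-log steps, 0.5% DMSO. GADD45B mRNA by TaqMan qRT-PCR, normalized to ACTB, GAPDH, POLR2A; bidirectional fit versus DMSO.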

Read-out in assay [15]: ABC Transporter (ABCB11), ABCB11 (gene 8647)
The experiment in a line: LTEA_HepaRG_ABCB11: Life Technologies and Expression Analysis (LTEA) Assay for ABC Transporter (ABCB11) using HepaRG (AID 2283463). As to conditions: mRNA level, 48 h; actives raise or lower the signal. The essentials:
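ABCB11 transcript levels quantified by TaqMan qRT-PCR against three housekeeping genes after 48 h chemical exposure of HepaRG cultures. Concentrations up to 100 uM in half-log steps, 0.5% DMSO vehicle; both induction and suppression scored.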

Read-out in assay [16]: Broad substrate specificity ATP-binding cassette transporter ABCG2 (Homo sapiens) (UniProt Q9UNQ0)
The experiment in a line: LTEA_HepaRG_ABCG2: Life Technologies and Expression Analysis (LTEA) Assay for ABC Transporter (ABCG2) using HepaRG (AID 2283465). As to conditions: mRNA level, 48 h; actives raise or lower the signal. The essentials: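 ABCG2 transcript was quantified by TaqMan qRT-PCR against three housekeeping genes in HepaRG cells. Cells were treated in duplicate for 48 h across an 8-point half-log series up to 100 uM, with 0.5% DMSO vehicle. Gain or loss versus DMSO was fit.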

Read-out in assay [17]: ATP-citrate lyase (ACLY), ACLY (gene 47)
In words: LTEA_HepaRG_ACLY: Life Technologies and Expression Analysis (LTEA) Assay for ATP-citrate lyase (ACLY) using HepaRG (AID 2283466). The settings on record: mRNA level, 48 h; actives raise or lower the signal. The essentials:
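ACLY mRNA quantified by qRT-PCR on Fluidigm arrays against three housekeeping genes, after 48 h chemical treatment of HepaRG cells (top concentration 100 uM, half-log steps, 0.5% DMSO vehicle). Up- or down-regulation fitted relative to DMSO.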

Read-out in assay [18]: Peroxisomal acyl-coenzyme A oxidase 1 (ACOX1) gene, ACOX1 (gene 51)
The experiment in a line: LTEA_HepaRG_ACOX1: Life Technologies and Expression Analysis (LTEA) Assay for Peroxisomal acyl-coenzyme A oxidase 1 (ACOX1) gene using HepaRG (AID 2283467). The settings on record: mRNA level, 48 h; actives raise or lower the signal. The essentials: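 ACOX1 transcript levels were quantified by TaqMan qRT-PCR against three housekeeping genes after 48 h chemical exposure of differentiated human HepaRG cells. Exposure used eight half-log steps topping at 100 uM, 0.5% DMSO vehicle, in duplicate. Bidirectional curve fits were made relative to DMSO.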

Read-out in assay [19]: Alkaline Phosphatase, Placental (ALPP) gene, ALPP (gene 250)
The experiment in a line: LTEA_HepaRG_ALPP: Life Technologies and Expression Analysis (LTEA) Assay for Alkaline Phosphatase, Placental (ALPP) gene using HepaRG (AID 2283468). The settings on record: mRNA level, 48 h; actives raise or lower the signal. In outline: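 HepaRG cells plated 48 h, then exposed in duplicate for 48 h in serum-free induction medium to 8-point half-log series from 100 uM in 0.5% DMSO. ALPP mRNA by TaqMan qRT-PCR, normalized to ACTB/GAPDH/POLR2A; bidirectional fit versus DMSO.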

Read-out in assay [20]: Cyclin D2 (CCND2), CCND2 (gene 894)
The experiment in a line: LTEA_HepaRG_CCND2: Life Technologies and Expression Analysis (LTEA) Assay for Cyclin D2 (CCND2) using HepaRG (AID 2283449). The settings on record: mRNA level, 48 h; actives raise or lower the signal. The essentials:
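CCND2 transcript levels, quantified by qRT-PCR and normalised to three housekeeping genes, were fitted bidirectionally against 0.5% DMSO. HepaRG cultures were dosed 48 h in duplicate with an 8-point half-log series up to 100 uM.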

The source made the active and inactive calls. How the source made its calls: active means hit-call score of the fitted dose curve at least 0.9, where 1 is the maximum; inactive means score below 0.9.

Broad substrate specificity ATP-binding cassette transporter ABCG2 (Homo sapiens), sequence (Q9UNQ0 whole entry, looked up): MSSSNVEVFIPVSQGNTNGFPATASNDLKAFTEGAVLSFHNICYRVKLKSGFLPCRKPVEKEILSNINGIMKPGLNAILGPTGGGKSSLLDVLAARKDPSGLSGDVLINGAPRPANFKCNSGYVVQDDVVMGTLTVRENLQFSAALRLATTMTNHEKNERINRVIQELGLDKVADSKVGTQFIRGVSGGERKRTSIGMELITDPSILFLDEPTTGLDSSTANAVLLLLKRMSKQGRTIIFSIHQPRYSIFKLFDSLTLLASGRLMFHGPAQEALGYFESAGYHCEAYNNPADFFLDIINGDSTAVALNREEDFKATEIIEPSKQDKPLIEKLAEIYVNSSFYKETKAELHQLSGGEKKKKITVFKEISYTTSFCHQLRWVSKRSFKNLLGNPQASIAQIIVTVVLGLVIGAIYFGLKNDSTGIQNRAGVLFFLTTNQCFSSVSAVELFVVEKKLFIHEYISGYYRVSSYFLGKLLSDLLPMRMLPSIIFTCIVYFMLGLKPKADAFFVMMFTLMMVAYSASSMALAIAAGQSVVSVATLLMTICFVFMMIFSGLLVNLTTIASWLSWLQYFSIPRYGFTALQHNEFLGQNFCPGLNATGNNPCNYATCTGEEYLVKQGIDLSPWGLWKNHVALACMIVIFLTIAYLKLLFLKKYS
Fatty acid synthase (Homo sapiens), sequence (P49327 whole entry, looked up): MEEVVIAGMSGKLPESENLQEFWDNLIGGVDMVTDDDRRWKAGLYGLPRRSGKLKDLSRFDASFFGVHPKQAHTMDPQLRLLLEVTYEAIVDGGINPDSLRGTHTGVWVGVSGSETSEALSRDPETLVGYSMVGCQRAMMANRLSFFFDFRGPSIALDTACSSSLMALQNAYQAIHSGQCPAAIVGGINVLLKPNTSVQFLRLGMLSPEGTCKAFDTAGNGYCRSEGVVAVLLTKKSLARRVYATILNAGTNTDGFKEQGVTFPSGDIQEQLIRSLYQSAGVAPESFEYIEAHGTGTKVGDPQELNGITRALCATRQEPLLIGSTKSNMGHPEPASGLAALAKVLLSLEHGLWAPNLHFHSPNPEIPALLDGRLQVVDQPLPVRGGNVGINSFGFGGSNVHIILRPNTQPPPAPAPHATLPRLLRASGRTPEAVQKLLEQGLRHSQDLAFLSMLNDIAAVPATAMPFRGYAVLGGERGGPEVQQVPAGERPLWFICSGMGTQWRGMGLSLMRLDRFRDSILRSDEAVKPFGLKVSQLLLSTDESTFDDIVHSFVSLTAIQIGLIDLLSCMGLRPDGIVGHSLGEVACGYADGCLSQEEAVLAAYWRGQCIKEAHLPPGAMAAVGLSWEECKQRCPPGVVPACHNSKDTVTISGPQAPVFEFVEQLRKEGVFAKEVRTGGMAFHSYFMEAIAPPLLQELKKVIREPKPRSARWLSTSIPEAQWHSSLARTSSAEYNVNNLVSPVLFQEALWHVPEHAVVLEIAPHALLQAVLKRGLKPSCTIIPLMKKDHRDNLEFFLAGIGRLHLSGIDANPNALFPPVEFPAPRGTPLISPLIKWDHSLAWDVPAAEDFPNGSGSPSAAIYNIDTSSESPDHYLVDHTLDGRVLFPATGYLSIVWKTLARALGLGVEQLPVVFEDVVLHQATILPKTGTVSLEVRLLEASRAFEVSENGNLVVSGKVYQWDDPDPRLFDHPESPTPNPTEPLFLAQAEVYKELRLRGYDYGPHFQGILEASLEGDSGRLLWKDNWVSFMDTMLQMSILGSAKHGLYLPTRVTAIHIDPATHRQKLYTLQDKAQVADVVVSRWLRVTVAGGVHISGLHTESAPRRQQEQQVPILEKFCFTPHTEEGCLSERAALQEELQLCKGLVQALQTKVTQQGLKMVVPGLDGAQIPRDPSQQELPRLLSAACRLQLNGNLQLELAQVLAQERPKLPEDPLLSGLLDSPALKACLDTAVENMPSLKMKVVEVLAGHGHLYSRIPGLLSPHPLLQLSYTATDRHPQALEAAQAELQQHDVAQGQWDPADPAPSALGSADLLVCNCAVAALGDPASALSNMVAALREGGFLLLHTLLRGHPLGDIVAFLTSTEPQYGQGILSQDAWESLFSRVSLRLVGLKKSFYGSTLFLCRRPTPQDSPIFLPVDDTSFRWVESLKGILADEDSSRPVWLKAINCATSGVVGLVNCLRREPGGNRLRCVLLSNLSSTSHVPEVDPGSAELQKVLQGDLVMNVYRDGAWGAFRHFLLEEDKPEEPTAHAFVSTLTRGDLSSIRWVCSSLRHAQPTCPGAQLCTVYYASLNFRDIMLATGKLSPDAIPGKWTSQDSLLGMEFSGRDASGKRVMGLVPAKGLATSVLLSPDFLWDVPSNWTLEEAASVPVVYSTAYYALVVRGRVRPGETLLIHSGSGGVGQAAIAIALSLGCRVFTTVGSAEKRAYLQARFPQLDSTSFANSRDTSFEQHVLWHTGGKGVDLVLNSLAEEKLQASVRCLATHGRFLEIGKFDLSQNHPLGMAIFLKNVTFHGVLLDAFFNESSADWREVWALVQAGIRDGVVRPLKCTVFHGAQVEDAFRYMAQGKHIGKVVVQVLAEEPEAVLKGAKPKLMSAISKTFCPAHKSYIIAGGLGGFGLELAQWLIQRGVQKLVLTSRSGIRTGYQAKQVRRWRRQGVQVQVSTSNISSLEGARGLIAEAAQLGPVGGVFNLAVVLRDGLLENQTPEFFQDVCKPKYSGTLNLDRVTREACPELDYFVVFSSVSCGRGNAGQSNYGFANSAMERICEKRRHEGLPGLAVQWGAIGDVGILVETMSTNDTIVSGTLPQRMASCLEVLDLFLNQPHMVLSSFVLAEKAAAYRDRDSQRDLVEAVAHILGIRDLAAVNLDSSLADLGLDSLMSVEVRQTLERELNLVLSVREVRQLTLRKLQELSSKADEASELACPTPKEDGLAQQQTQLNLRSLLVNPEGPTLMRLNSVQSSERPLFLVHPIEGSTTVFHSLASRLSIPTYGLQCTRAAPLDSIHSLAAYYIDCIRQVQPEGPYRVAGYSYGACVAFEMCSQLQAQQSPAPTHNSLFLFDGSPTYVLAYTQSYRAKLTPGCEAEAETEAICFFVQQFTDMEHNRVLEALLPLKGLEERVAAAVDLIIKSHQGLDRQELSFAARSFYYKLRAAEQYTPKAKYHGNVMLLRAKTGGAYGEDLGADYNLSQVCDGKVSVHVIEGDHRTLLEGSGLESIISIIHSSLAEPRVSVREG

Regarding `CCOP(=S)(OCC)Oc1nc(Cl)c(Cl)cc1Cl`, the outcome in [1], in [3], in assay [4], in assay [5], in [6] and in [7] was inactive. The compound was classed as inactive in [8], in [9], in assay [11], in assay [12], in [13] and in [14]. Moreover, the compound was called inactive in [15], in [16], in assay [17], in assay [18] and in [19]. The figures for the AC50 in assay [2] and in [10] were 39.3 µM (active) and 62.6 µM (active), respectively.
Turning to `COP(=O)(OC)O/C(=C\Cl)c1cc(Cl)c(Cl)cc1Cl`, the call in assay [2] and in assay [10] was inactive.
Regarding `CN(CCCC(=O)c1cccnc1)N=O`, the compound was classed as inactive in assay [2] and in assay [10].
For `O=C(Cc1ccccc1)c1ccccc1`, the AC50 in [2] was 45.9 µM (active).
Still for that read-out and setting: next, `CC1(C)CCC(Cc2ccc(Cl)cc2)C1(O)Cn1cncn1` (centres undefined): 0.0359 µM (active).
Consider `Fc1ccc(C2(Cn3cncn3)OC2c2ccccc2Cl)cc1` (centres undefined), for which, in [1], the AC50 was 2.03 µM (active). Also, in [2], the call was inactive.
For the compound `CC(C)(C)c1cc(O)ccc1O`, the compound was classed as inactive in assay [3], in [20], in [4], in assay [5], in [6] and in assay [7]. Besides, the compound was classed as inactive in assay [8], in assay [9], in assay [11], in [12], in assay [13] and in [14]. Also, the result in assay [15], in assay [16], in assay [17], in assay [18] and in [19] was inactive.
